Test results from PubChem BioAssay.

Test: compound effects on hepatocellular carcinoma cell viability – HepG2, calcein-AM fluorescence, 48 h, basal, profiling panel (AID 1164); note: test concentration not given here
Details: higher = more signal

Compound | z-score
CO[C@H]1COC(=O)CCC[C@H](C)[C@H](OC)COC(=O)CC=C[C@@H]1C | 0.481
CCO[C@H](c1cc(OC)cc([N+](=O)[O-])c1OC)[C@H](C)[C@@H](OC)[C@H](C)C=CCC(=O)OC | 0.513
O=C1[C@H]2[C@H]3[C@H](O)[C@H](O)CC(=NOC[C@@H](O)COCc4ccco4)[C@@H]3CC[C@H]2C(=O)N1Cc1ccccc1 | -0.297
COC(=O)CC=C[C@@H](C)[C@@H](C=NOC[C@@H](O)COCc1ccco1)OC | 0.436
C[C@@H](c1ccccc1)N1C(=O)[C@H]2[C@H]3[C@H](O)[C@H](O)CC(=NNC(=O)OCc4ccccc4)[C@@H]3CC[C@H]2C1=O | -0.468
CCOC(=O)[C@H](Cc1ccccc1)NC(=O)CCC1CC(OC(=O)NCc2ccc3c(c2)OCO3)CC2(CCCC(COC(=O)NCCOC)O2)O1 (stereo partly specified) | -0.971
CCOC(=O)CCN1C(=O)[C@H]2[C@H]3[C@H](O)[C@H](O)CC(=NNC(=O)OCc4ccccc4)[C@H]3CC[C@H]2C1=O | -0.222
COc1ccc(O[C@H]2C=C[C@@H](c3ccccc3)O[C@@H]2COC(=O)CCC(C)=NOC[C@@H](O)COCc2ccco2)cc1 | 0.599
CCCCOC(OCCCC)C(O)CSc1ccc2ccccc2c1 (stereo unspecified) | 0.0428
CC(C)CON=C1C[C@@H](O)[C@@H](O)[C@@H]2[C@@H]3C(=O)N(Cc4ccc5c(c4)OCO5)C(=O)[C@@H]3CC[C@@H]12 | -0.211
COC(=O)[C@H](C)NC(=O)CCC1CC(OC(=O)NCCc2ccc(F)cc2)CC2(CCCC(COC(=O)NCCc3ccccc3OC)O2)O1 (stereo partly specified) | 0.308
